Shown are actives, neighbours in structure and some others; about 4.1% of the full set was active somewhere.
IDE inh – inhibitors of human insulin-degrading enzyme in cells. P14735. HEK cells, FAbetaB cleavage, fluorescence polarization. inhibition, % at 5.59 µM. actives 0.41% (n = 320,000). AID 434962;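 active = percent inhibition above the average of all tested compounds plus 3 SD, set per screening campaign, cut at about 16% in these data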;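 also: IDE supplied by intact live HEK cells; FP after avidin binding of uncleaved biotin substrate so inhibition keeps polarization high; 0% = DMSO wells and 100% = 60 µM reference IDE inhibitor Ii1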
Target sequence (P14735 whole entry, looked up): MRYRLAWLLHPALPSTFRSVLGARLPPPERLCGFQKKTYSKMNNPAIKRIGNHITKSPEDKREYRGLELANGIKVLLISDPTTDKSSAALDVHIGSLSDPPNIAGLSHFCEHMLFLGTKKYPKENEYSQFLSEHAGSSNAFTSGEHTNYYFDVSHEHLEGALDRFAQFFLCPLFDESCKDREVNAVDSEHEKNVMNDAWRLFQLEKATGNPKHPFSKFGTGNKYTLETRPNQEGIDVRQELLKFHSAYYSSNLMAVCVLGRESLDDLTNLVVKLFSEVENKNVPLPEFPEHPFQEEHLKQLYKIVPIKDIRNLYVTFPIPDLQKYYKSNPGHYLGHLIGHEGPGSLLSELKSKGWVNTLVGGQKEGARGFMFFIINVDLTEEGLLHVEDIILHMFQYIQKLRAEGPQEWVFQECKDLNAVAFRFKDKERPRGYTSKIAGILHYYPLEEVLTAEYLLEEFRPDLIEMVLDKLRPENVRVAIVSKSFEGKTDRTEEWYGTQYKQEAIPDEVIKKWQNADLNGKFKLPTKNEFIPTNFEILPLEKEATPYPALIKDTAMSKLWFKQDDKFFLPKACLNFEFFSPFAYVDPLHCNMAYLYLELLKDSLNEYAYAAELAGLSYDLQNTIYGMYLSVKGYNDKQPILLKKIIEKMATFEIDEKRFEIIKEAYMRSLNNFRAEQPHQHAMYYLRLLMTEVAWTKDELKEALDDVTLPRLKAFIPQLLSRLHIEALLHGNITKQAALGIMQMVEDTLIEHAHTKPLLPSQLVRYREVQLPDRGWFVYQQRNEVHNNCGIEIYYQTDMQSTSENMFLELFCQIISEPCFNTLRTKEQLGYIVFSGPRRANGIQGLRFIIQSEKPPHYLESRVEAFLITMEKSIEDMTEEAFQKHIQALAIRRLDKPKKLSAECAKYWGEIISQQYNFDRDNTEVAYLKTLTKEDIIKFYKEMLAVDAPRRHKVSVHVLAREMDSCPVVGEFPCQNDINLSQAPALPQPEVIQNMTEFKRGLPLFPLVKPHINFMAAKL
M18AAP inhibitor – blocks P. falciparum M18 aspartyl aminopeptidase; recombinant PfM18AAP, H-Glu-NHMec fluorogenic cleavage; inhibition, % at 7.35 µM; actives 1.2% (n = 290,000);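 active = inhibition above the campaign mean inhibition over all tested compounds plus 3 SD, cut at about 28% in these data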;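 also: 0% = plate median of test compound wells and 100% = 2 mM ZnCl2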
IDE cell activ – boosts human insulin-degrading enzyme activity in HEK cells; actives 0.073% (n = 340,000); FAbeta-B cleavage, fluorescence polarization; 0% vehicle, 100% cell-free pure enzyme wells; activation, % at 5.96 µM; AID 493087;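 active = activation above the mean of all tested compounds plus 3 SD, set per screening campaign, cut at about 17% in these data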
ALR H2O2 inh – inhibitors of human sulfhydryl oxidase ALR. AID 485317. purified ALR, DTT oxidation, H2O2 HRP-luminol luminescence. actives 3.8% (n = 290,000). inhibition, % (no concentration beside the values);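 active = mean replicate inhibition above about 79%, with every replicate also reaching it, limit read from the data; inconclusive = only one of the two criteria met; inactive = mean below limit and not every replicate reaching it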
CaV13 FRET inh – Disruptors of the CACNA1D IQ motif to Ca2+-dependent inactivation inhibitor domain association, primary screening, Förster resonance energy transfer in intact living … | inhibition, % at 12.3 µM | HEK cells, CFP/YFP FRET ICDI-IQ, plate reader, 10 min; percent FRET-ratio fall versus neutral wells | actives 0.098% (n = 340,000);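 active = mean replicate inhibition of at least 30% and at least 1% of replicates passing that level; inconclusive = only one of the two criteria is met; inactive = neither criterion is met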;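 also: 0% = median of the neutral control wells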
PolyA inhibitor – blocks polyadenylation in yeast reporter cells; S. cerevisiae SKY197-pL101 polyadenylation reporter, beta-gal luminescence; efflux-impaired pdr1/pdr3 knockout yeast; score 100 = 6 SD above DMSO; activity score, % at 12 µM; actives 0.02% (n = 300,000);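 active = lowest replicate activity score at least 50, where 100 means six control SD above control mean; inconclusive = lowest score under 50 but half or more replicates reach 50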;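 also: yeast exposed to compound for 9 h at 30 °C; higher score means more reporter readthrough which indicates perturbed polyadenylation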
The depositor's hits bear a star; ? = inconclusive; / = not tested or not shown.

SMILES	IDE inh	M18AAP inhibitor	IDE cell activ	ALR H2O2 inh	CaV13 FRET inh	PolyA inhibitor
Cc1nn(CCCC(=O)Nc2cccnc2Cl)c(C)c1[N+](=O)[O-]	-1.2	1.5	5.4	-2.5	-11.7	-10.8
CCCCS/C(N)=N/N=C/c1cc(C)ccc1O	-1.7	29.5*	4.3	1.0	/	0.9
Cc1c([N+](=O)[O-])c(C(=O)N2CCCC2)nn1C	-1.5	0.5	5.8	-6.7	-7.1	-19.6
COc1cc(C(=O)N/N=C(\C)Cn2nc([N+](=O)[O-])cc2C)ccc1O	6.0	-1.7	4.8	83.0*	-4.9	9.9
COC(=O)c1ccc(NC(=S)Nc2ccc(O)cc2)cc1	3.6	13.5	3.4	99.1*	-1.1	-4.8
CCOC(=O)Cc1c(C)nc2cc(C)nn2c1C	6.2	4.0	2.1	-30.7	/	14.2
CC1(C)CC(=O)C2=C(C1)Nc1ccccc1NC2c1cccs1 (centres undefined)	-1.8	5.6	-4.1	98.6*	-2.8	-5.1
c1ccc2nc(N3CCCC3)c(N3CCCC3)nc2c1	-0.2	2.1	3.4	98.6*	/	-40.9
COc1ccccc1C(=O)NCCC(=O)N1CCN(C(C)=O)CC1	-0.7	/	2.8	2.6	-0.9	23.5
CN(C)c1ccc(Nc2nc(N)c3ccccc3n2)cc1	-0.5	-34.3	2.5	99.4*	-4.4	-11.5
Cc1cc(OCC(=O)NC2CC(C)(C)NC(C)(C)C2)c(C)cc1Br	-0.2	-0.2	4.5	-2.7	/	2.7
CCC(=O)c1ccc(OCC(=O)Nc2ccc(S(=O)(=O)Nc3cc(C)nc(C)n3)cc2)cc1	-1.1	/	-2.5	0.3	-6.2	/
COc1ccc(-c2nc(C#N)c(N3CCc4ccccc4C3)o2)cc1OC	-2.0	-6.2	6.0	-9.8	-6.8	-9.7
O=C(O)C1=C[C@H](c2ccc(C(F)(F)F)cc2)C[C@H](OCCCCO)O1	1.9	/	-0.1	29.8	-3.3	6.8
COc1ccc(Cn2c(CO)cnc2SCC(=O)Nc2cccc(NC(C)=O)c2)cc1	-3.5	-11.6	4.4	99.2*	-2.4	-3.1
Nc1c(C(=O)NCc2ccccc2)c2nc3ccccc3nc2n1CCCN1CCOCC1	-0.1	8.8	-1.0	-2.7	76.2*	9.3
CC(=O)c1ccc(-c2ccc(C(=O)NCC(c3ccco3)N(C)C)o2)cc1 (centres undefined)	2.5	/	3.3	-0.5	-6.2	/
C#CCn1c(=NC(=O)CSCC(=O)N2CCOCC2)sc2ccccc21	4.3	-11.0	-4.5	95.7*	-6.8	-5.7
O=C(Nc1nnc(-c2ccco2)o1)c1cccc(Cl)c1	1.6	-1.9	-2.9	96.3*	-7.0	-18.9
CCCOc1ccc(C(=O)Nc2ccc(S(=O)(=O)Nc3cc(C)nc(C)n3)cc2)cc1	11.2	1.8	-6.1	96.1*	-5.1	11.2
COCCCNC(=O)c1ccc2c(=O)n(CC3CCCO3)c(=S)[nH]c2c1 (centres undefined)	5.0	3.8	4.4	86.8*	-8.9	3.0
NS(=O)(=O)c1ccc(Sc2ccccn2)c([N+](=O)[O-])c1	-3.3	-4.8	/	/	-20.1	0.9
Cc1ccc(NC(=O)CSc2sc3c(O)cc(=O)[nH]c3c2C#N)c(F)c1	3.1	12.8	3.9	54.8	-2.4	27.3
O=C1CCCC(O)=C1N=Nc1c(Cl)cc(C(F)(F)F)cc1Cl	-4.5	28.3*	7.4	1.4	-4.5	10.0
Cc1ccc(-c2nc(CS(=O)CC(=O)NCCN3CCCCC3C)c(C)o2)cc1 (centres undefined)	-0.2	-3.3	-0.3	98.0*	-2.5	9.0
SMILES	IDE inh	M18AAP inhibitor	IDE cell activ	ALR H2O2 inh	CaV13 FRET inh	PolyA inhibitor
CC(C)(C)n1nnnc1C(c1cc2ccccc2o1)N1CCCCC1 (centres undefined)	/	/	/	/	-5.4	/
CCN(CCNC(=O)C1CCN(S(=O)(=O)CC)CC1)c1ccccc1	3.0	-4.7	2.3	98.8*	-10.5	2.4
Cc1sccc1C1C(C#N)=C(N)SC(N)=C1C#N	17.6*	18.2	/	25.2	/	-6.7
COc1ccc(CCC(=O)NCC(c2ccco2)N2CCc3ccccc32)cc1 (centres undefined)	0.5	/	6.5	86.5*	-5.7	13.5
Cc1ccccc1NS(=O)(=O)c1ccc(NC(=O)N2CCCCC2)cc1	7.0	-5.7	3.3	-14.2	-6.6	-3.9
CC(C)CNC(=S)NNC(=O)c1ccc2c(c1)OCO2	1.2	17.3	5.3	0.6	-4.4	15.5
O=C(CCc1ccc(O)cc1)N/N=C/c1coc2ccccc2c1=O	4.2	15.4	/	78.9*	-4.5	16.2
N/C(=N\O)c1ccc(NC(=O)c2ccc(Br)o2)cc1	3.8	0.7	-2.3	98.5*	-4.9	16.9
CC(=O)Nc1ccc(N)cc1	1.7	/	-0.4	89.4*	/	/
COCCSc1ccccc1C(=O)NCc1ccco1	0.7	29.9*	-6.3	0.0	-4.1	-4.4
CCc1nc(N[C@@H](Cc2c[nH]c3ccccc23)C(=O)O)c2oc3ccccc3c2n1	6.7	2.0	3.4	88.7*	-4.9	0.6
Cc1cccc(-c2nc(CS(=O)CC(=O)NC3CCCCC3)c(C)o2)c1 (centres undefined)	-4.8	-2.5	1.9	99.0*	-2.4	-21.6
c1ccc(OCc2nc3ccccc3s2)cc1	-3.1	5.4	5.5	-0.8	-3.7	-18.8
COc1cc(OC)cc(-c2c(C#Cc3ccsc3)c3cc(-c4ccc(OC)nc4)ccc3n2C)c1	-3.3	/	7.7	-1.2	-11.0	/
CCS(=O)(=O)N1Cc2cc(C(=O)NCC3CC3)nc(-c3cccc(-c4cccnc4)c3)c2[C@@H]1CCO	/	/	/	/	-8.3	/
O=C(COC(=O)c1ccc(Cl)nc1)NCCC1=CCCCC1	-2.7	-1.9	0.8	87.7*	-2.7	-4.6
O=[N+]([O-])c1cc2no[n+]([O-])c2cc1N1CCCCC1	/	/	-5.8	/	-7.3	/
O=C(NC(=S)N(Cc1ccccc1)c1ccccn1)C1CCCCC1	0.8	0.6	2.3	98.9*	-4.7	-2.0
Cc1ccc(NC(=O)CSCC(=O)NC2=NCCS2)cc1	0.3	/	2.1	98.5*	-17.1	/
